We go through 40 compounds from PubChem BioAssay (Tox21).

SMILES strings stand for the structures. Results filed as inconclusive are left out. Entries that show only a call come without a potency. Values without a mark were called inactive. The source made the active and inactive calls. Calls come from the whole dose curve; as a rule, active = well fitted cell-killing curve with a large enough effect in the repeat runs; inconclusive = weak or mixed curves, or effect the other way; inactive = flat fitted curve, though single readings scatter.
Potency is the fitted concentration of half-maximal effect.

The assay in a line: cAMP Responsive Elements (CRE) small molecule agonists, cell-based qHTS assay: qHTS cell viability counter screen (AID 2060914). Note: nearly all actives have a fitted effect of over 50% in size. Particulars: CRE-bla HEK293T viability, CellTiter-Glo luminescence, 5 h; series mostly up to 92.4 µM. An excerpt:
National Center for Advancing Translational Sciences [NCATS]
Division of Preclinical Innovation [DPI]
U.S. Environmental Protection Agency [EPA]
National Institutes of Environmental Health Sciences [NIEHS]
National Toxicology Program [NTP]
U.S. Food and Drug Administration [FDA]
CREB (cyclic-AMP Responsive Element Binding Protein) is a cellular transcription factor. It binds to certain DNA sequences called cAMP Responsive Elements (CRE) and regulates the transcription of the genes. […] This cell line can be used to find agonists/antagonists of the cyclic AMP signaling pathway. The activation of the report gene under culture conditions can be detected by fluorescence intensity. This cell line has been used to screen the Tox21 10K compound library to identify agonists that induce oxidative stress. The cytotoxicity of the Tox21 compound library against the CRE-bla cell line was tested in parallel by measuring the cell viability using CellTiter-Glo assay (Promega, Madison, WI) in the same wells.
Tox21 Assay Protocol Summary:
CRE-bla Hek 293T cells were suspended in assay medium (DMEM containing 10% dialyzed FBS, 0.1 mM NEAA, 1 mM sodium pyruvate and 25 mM HEPES) and dispensed at 2,000 cells/5 uL /well into 1536-well black wall/clear bottom plates using a Multidrop Combi (ThermoFisher Scientific, Waltham, MA) dispenser. After the assay plates were incubated at 37 C/5% CO2 for 18 hrs, 23 nL of compounds dissolved in DMSO, positive controls or DMSO only was transferred to the assay plate by a pintool workstation (Kalypsys, San Diego, CA). After the plates were incubated at 37 C/5% CO2 for 3 hrs, 1 uL of LiveBLAzer B/G FRET substrate (Invitrogen, Carlsbad, CA) was added to each well using Bioraptr Flying Reagent Dispenser (FRD, Aurora Discovery, San Diego, CA). The plates were incubated at room temperature for 2 h, then fluorescence intensities were measured using an Envision plate reader (PerkinElmer, Shelton, CT) at Excitation 405nm, Emission 460nm and 530nm. The % activity was determined from the ratio of 460nm/530nm. For cell viability readout that measures cytotoxicity, 4 uL /well of CellTiter-Glo reagent was added into the assay plates using Bioraptr FRD. After 30 min incubation at room temperature, the luminescence intensity in the assay plates was measured using a ViewLux (PerkinElmer, Shelton, CT) plate reader.
On the technique in general: Quantitative high-throughput screening tests each substance at several concentrations.
As for `O=C1c2ccccc2Cc2ccccc21`, the Potency entry is “inactive”. Same read-out and setting: to `C=CC(C)CCC=C(C)C` (stereo not given) belongs “inactive”; to `CC(C)=CCC/C(C)=C/CC/C(C)=C/C(=O)OCC(=O)[C@@]1(O)CC[C@H]2[C@@H]3CCC4=CC(=O)C=C[C@]4(C)[C@H]3[C@@H](O)C[C@@]21C`, “inactive”. Take `COc1ccc(N)c(C)c1`: the Potency entry was “inactive”.

Consider `C=CCOC(=O)COCCC(C)C`, for which the Potency entry is “inactive”.

Take `Nc1ccc2cc(S(=O)(=O)O)cc(O)c2c1`: the Potency entry is “inactive”. As for `CC(COc1ccccc1)NN` (stereo not given), the Potency entry is “inactive”. The same measure, in the same setting: to `C=CC(=O)[O-].C=CC(=O)[O-].[Zn+2]` belongs “inactive”; to `Clc1cccc(C(c2ccc3nc[nH]c3c2)n2ccnc2)c1` (stereo not given), “inactive”; to `C=COC(=O)C(C)(CC)CCC(C)C` (stereo not given), “inactive”. Same read-out and setting: the entry for `CC(C)CCOC(=O)c1ccc(N(C)C)cc1` is “inactive”; for `CCCCCCCC(=O)N(C)C` it is “inactive”. Still for that read-out and setting: to `N=C(N)c1ccc(OCCCCCOc2ccc(C(=N)N)cc2)cc1` belongs “inactive”; to `CC[C@H]1OC(=O)[C@H](C)[C@@H](O[C@H]2C[C@@](C)(OC)[C@@H](O)[C@H](C)O2)[C@H](C)[C@@H](O[C@@H]2O[C@H](C)C[C@H](N(C)C)[C@H]2O)[C@](C)(O)C[C@@H](C)/C(=N\OCOCCOC)[C@H](C)[C@@H](O)[C@]1(C)O`, 36 µM (active).

For `NC[C@H]1O[C@H](O[C@H]2[C@H](O)[C@@H](O[C@H]3O[C@H](CO)[C@@H](O)[C@H](N)[C@H]3O)[C@H](N)C[C@@H]2N)[C@H](O)[C@@H](O)[C@@H]1O`, the activity change, negative = cytotoxicity is 14.7% [at 8.39 µM]. In the case of `OCC1CC2CC1C1CCC(CO)C21` (stereo not given), the Potency entry is “inactive”. Consider `Cc1cc(NS(=O)(=O)c2ccc(N)cc2)nc(C)n1`, for which the Potency result is “inactive”. The same measure, in the same setting: to `CC(C)(C)c1ccc(CCC=O)cc1` belongs “inactive”; to `COc1c(Cl)c(Cl)c(Cl)c(Cl)c1Cl`, “inactive”. Regarding `CC(=O)S[C@H](C(=O)N[C@H]1Cc2ccccc2[C@H]2CCC[C@@H](C(=O)O)N2C1=O)C(C)C`, the Potency result is “inactive”. The same measure, in the same setting: the entry for `CCOC(=O)C1CC(=O)C(=C(O)C2CC2)C(=O)C1` (stereo not given) is “inactive”; for `CN(CCOc1ccc(CC2SC(=O)NC2=O)cc1)c1ccccn1` (stereo not given) it is “inactive”. Take `CCCCCCCCCCCCCCCCCl`: the activity change, negative = cytotoxicity is -18.4% [at 18.9 µM]. For the compound `O=C(Nc1cccc(C2=NCCN2)c1)Nc1cccc(C2=NCCN2)c1`, the activity change, negative = cytotoxicity was 10.9% [at 18.9 µM]. For `CCC(=O)O[C@]1(C(=O)COC)[C@@H](C)C[C@H]2[C@@H]3CCC4=CC(=O)C=C[C@]4(C)C3(F)[C@@H](O)C[C@@]21C` (stereo not given in full), the Potency result is “inactive”. Still for that read-out and setting: the entry for `COCC(C)O` (stereo not given) is “inactive”; for `Nc1c(Br)cc([N+](=O)[O-])cc1Br` it is “inactive”. Same read-out and setting: to `CNC(=S)N(C)C` belongs “inactive”. With `C=C/C=C/C=C/CCCCC`, the activity change, negative = cytotoxicity is -22.6% [at 18.9 µM]. Take `CCN(CC)CC(=O)Nc1c(C)cccc1C`: the Potency entry is “inactive”. For the compound `O=[N+]([O-])c1ccc(Nc2ccc(Nc3ccccc3)c(S(=O)(=O)O)c2)c([N+](=O)[O-])c1`, the Potency entry is “inactive”.

With `CC(C)(c1ccc(Oc2ccc(N)cc2)cc1)c1ccc(Oc2ccc(N)cc2)cc1`, the Potency result is “inactive”. Same read-out and setting: to `CCC(C)c1ccccc1` (stereo not given) belongs “inactive”. Consider `CC(=O)/C=C/C1C(C)=CCC(C)C1(C)C` (stereo not given), for which the Potency entry is “inactive”. The same measure, in the same setting: to `CC(C)CO` belongs “inactive”. With `CCCOC(=O)CC`, the Potency entry was “inactive”. Take `C/C(=C(\CCOP(=O)(O)O)SC(=O)c1ccccc1)N(C=O)Cc1cnc(C)nc1N`: the activity change, negative = cytotoxicity was -13.5% [at 8.39 µM].

As to `C=C(C)C(=O)O`, the Potency entry was “inactive”. The same measure, in the same setting: to `CC(NCCC(c1ccccc1)c1ccccc1)c1ccccc1` (stereo not given) belongs “inactive”; to `O=C1O[C@H]([C@H](O)CO)C(O)=C1O`, “inactive”.
